# Lassa entry inh: inhibitors of Lassa virus binding or cell entry. Lassa virus pseudotype entry inhibition, cell reporter. Potency, µM (top dose mostly 37.9 µM), for the others: at the top dose activity change, negative = inhibition, actives largely listed as inhibitors. 300,000 tested, 1.2% active; calls by dose curve; tested in HEK293 cells; also: potency is read from the fitted curve at half-maximal effect; % is scaled to controls: 0 for no effect and ±100 for the full control effect; nearly all actives have a fitted effect of over 50% in size
# SARS PLpro yeast: inhibitors of SARS-CoV papain-like protease in yeast | S. cerevisiae expressing SARS-CoV PLpro, growth rescue | Potency, µM (top dose mostly 32.9 µM), for inactives: at the highest dose activity, positive = growth rescue, usual class: activators | 330,000 tested, 0.19% active; calls by dose curve; also: potency is read from the fitted curve at half-maximal effect; 0% is about no effect; nearly all actives have a fitted effect of over 55% in size
# HCMV inh: inhibitors of human cytomegalovirus. HFF cells, HCMV-luciferase reporter, 72 h; stronger effect = lower value. activity change, negative = inhibition, % at 57.5 µM. 410,000 tested, 4.5% active. AID 1259415; in the data active = activity change below about -60%; inconclusive = no clear call, values can overlap the other calls; inactive = above about -39%; also: % is scaled to controls: 0 for no effect and ±100 for the full control effect
#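 Two-dose cell screen: HFF monolayers treated with compounds and infected with luciferase-expressing HCMV at 1 PFU/cell, 72 h at 37C, then lysed for luciferase measurement.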
# Marburg entry inh: inhibitors of Marburg virus binding or cell entry | Marburg virus pseudotyped entry inhibition, cell reporter | Potency, µM (doses to about 37.8 µM), for inactives: at the top dose activity change, negative = inhibition, most hits filed as inhibitors | AID 540276 | 300,000 tested, 1.8% active; calls by dose curve; tested in HEK293 cells; also: potency is read from the fitted curve at half-maximal effect; % is scaled to controls: 0 for no effect and ±100 for the full control effect
# HCV inhibitor: blocks hepatitis C virus; Huh7.5.1 HCVcc-Cre infection, luciferase reporter, 44 h; Potency, µM (doses to about 41.8 µM), for inactives: at the top dose activity change, negative = inhibition, actives largely listed as inhibitors; 340,000 tested, 3.4% active; AID 651820; active = well fitted inhibition curve with a large enough effect; inconclusive = small, poorly fitted or top-dose-only effect, or another doubt; inactive = no such curve, though single readings can be large or run the other way; also: potency is read from the fitted curve at half-maximal effect; % is scaled to controls: 0 for no effect and ±100 for the full control effect
#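 1,000 cells/well; 4 h culture; + compound; + HCVcc-Cre (~0.5 moi); 44 h; luciferase substrate, RT 15 min; read 15 sec.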
# FMDV antiviral: blocks foot and mouth disease virus; FMDV antiviral cell-based qHTS; Potency, µM (series often up to 57.9 µM), for inactives: at the top dose activity change, negative = inhibition, hits mostly inhibitors; 410,000 tested, 1.2% active; AID 1159524; calls by dose curve; tested in HEK293T cells; also: read-out not given here; potency is read from the fitted curve at half-maximal effect; % is scaled to controls: 0 for no effect and ±100 for the full control effect; nearly all actives have a fitted effect of over 45% in size
# * hit, by the source's call; ? = inconclusive; . = no result given; [ ] = remark or other dose. The list is not random: actives were taken first. Their share in the collection is about 8%.
SMILES,Lassa entry inh,SARS PLpro yeast,HCMV inh,Marburg entry inh,HCV inhibitor,FMDV antiviral
O=C(CSc1n[nH]c(-c2ccccc2)n1)NCCCc1ccccc1,-4%[46.1 µM],.,-9,.,.,-24%
O=C(COC(=O)c1ccc2c(=O)n3c(nc2c1)CCC3)Nc1ccc(OC(F)F)cc1,-21%[46.1 µM],-4%,73,-24%[46.1 µM],11%,-6%
COc1ccc(NC(=O)C(CCCCNC(=O)OC(C)(C)C)NC(=O)OCc2ccccc2)cc1 (stereo unspecified),2.1µM*,4%,-18,10%,1%,-28%
COc1ccc(C(C)C)cc1-c1cncc(NC(C)=O)n1,.,.,-29,.,.,6%
CC(C)(C)OC(=O)N(Cc1ccccc1)Cc1ccccc1OCc1ccc(NC(=O)C2CCC2)cc1,.,.,-90*,.,?,-28%
COc1ccc(C(=O)C2CCCN(Cc3cccn3-c3ccccn3)C2)cc1F (stereo unspecified),?,-1%,-26,?,-18%,-13%
Cc1cc(/C=C2/SC(=S)N(c3cccc(C(F)(F)F)c3)C2=O)c(C)n1-c1cccnc1,?,.,.,?,1.6µM*,?
CCOc1ccc(-n2c(C)nc3cc(C(=O)NCc4ccc(C)cc4)ccc32)cc1,?,.,-36,.,.,1%
O=S(=O)(c1ccccc1)c1nc(-c2cccs2)oc1N1CCCCC1,25%[46.1 µM],.,26,-20%[46.1 µM],.,21%
O=C1C2C3C=CC(CC3)C2C(=O)N1/N=C/c1ccccc1O (stereo unspecified),-6%,5.6µM*,-23,0%,0%,.
CC1CCC(NC(=O)c2ccc(NC3=NC4CS(=O)(=O)CC4S3)cc2)CC1 (stereo unspecified),.,1%,-4,.,11%,12%
CN(Cc1cn(C)nc1-c1ccc(Oc2ccccc2)cc1)Cc1cnc2ccccn12,.,-1%,0,.,?,11µM*
CCOc1ccccc1C(=O)Nc1c(C(=O)Nc2ccc(F)cc2)oc2ccccc12,?,.,-62*,?,.,-19%
N#C/C(=C\c1c[nH]c2ccccc12)C(=O)Nc1ncc(Cc2ccc(Cl)cc2Cl)s1,?,-7%,19,?,35µM*,0%
COc1ccccc1C(=O)Nc1nc2n(n1)C(c1ccc(F)cc1)C=C(c1ccc(Cl)cc1)N2 (stereo unspecified),2%[46.1 µM],.,-22,11%[46.1 µM],.,-17%
Cn1c(CN2CCN(S(C)(=O)=O)CC2)nc2cc([N+](=O)[O-])ccc21,6%[46.1 µM],1%,-101*,?,-17%,-16%
CCCCN(CC)CCNC(=O)c1cc2c(C)nc3ccccc3c2o1,.,20%,?,.,6.3µM*,0%
C[C@H](ON=C1[C@H]2CCn3c(=O)n(-c4ccccc4)c(=O)n3[C@@H]2[C@H](O)[C@@H]2O[C@H]12)c1cn([C@H](CO)Cc2ccccc2)nn1,?,.,.,7%[14.2 µM],.,.
CC1=C(C(=O)Nc2ccccc2C)C(c2ccccn2)n2ncnc2N1 (stereo unspecified),15%[46.1 µM],.,20,.,.,8%
CCC(=O)N1CCC1(C)C(=O)Nc1ccc(OC)c(OC)c1 (stereo unspecified),.,.,-12,.,.,-15%
O=C(/C=C/c1cccc2ccccc12)c1ccncc1,?,-90%,-83*,?,16µM*,14µM*
CC(C)C(=O)Nc1nnc(SCC(=O)NCc2cccs2)s1,0%,3%,-92*,?,9%,-5%
NNc1nnc2c3cc(F)ccc3n(CCc3ccccc3)c2n1,?,0%,-94*,10µM*,?,-10%
COC(=O)c1c(C)n(-c2ccc(OC)cc2)c2ccc(O)cc12,?,4%,-38,?,11µM*,-10%
COc1ccc2c(c1)C(n1c(C)ccc1C)C(=O)N2Cc1ccc(C(F)(F)F)cc1 (stereo unspecified),.,.,14,.,.,.
SMILES,Lassa entry inh,SARS PLpro yeast,HCMV inh,Marburg entry inh,HCV inhibitor,FMDV antiviral
O=C(N/N=C/c1cn(-c2cccs2)nc1-c1ccccc1)c1ccccc1Br,-13%,-11%,38,-28%,7.1µM*,17%
CCN(C(=O)c1cccs1)c1nnc(-c2ccncc2)s1,-8%,-1%,-65*,-19%[46.1 µM],0%,11%
COc1ccc(/C=N/NC(=O)c2ccoc2C)cc1COc1c(C)cccc1C,?,-39%,-97*,5.6µM*,?,10µM*
CCOCCCNC(=O)C(c1ccc(C)cc1)N(Cc1ccc2c(c1)OCO2)C(=O)c1ccc(NC(C)=O)cc1 (stereo unspecified),?,.,-1,?,.,-19%
Cc1ccc(NC(=O)CCCOc2ccccc2)cc1S(=O)(=O)N1CCOCC1,.,4%,-13,.,?,-21%
CCN(C(=O)c1cc2c(=O)oc3ccc(C)cc3c2s1)c1ccccc1C,0%[46.1 µM],.,13,8%[46.1 µM],.,?

# Screens: PubChem BioAssay, National Center for Advancing Translational Sciences (NCATS)
